About 83,000 compounds went through this panel and 20% of them were active in at least one assay; those are over-represented in the sample as a whole.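 Growth was measured after 48 h exposure to one concentration of compound in 96-well plates. Values under 10 count as active.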 A number with no mark means an inactive call. Active and inactive are the calls of the source.
What was measured:
Test in all cases: NCI-60 one-dose screen, 48 h (100 = growth as untreated, 0 = no growth, -100 = all killed)
Details in all cases: 10 µM unless noted
T-47D breast = test system: T-47D breast
BT-549 breast = test system: BT-549 breast
MDA-MB-435 melanoma = test system: MDA-MB-435 melanoma
SW-620 colon = test system: SW-620 colon
MCF7 breast = test system: MCF7 breast
HCT-116 colon = test system: HCT-116 colon
HCC-2998 colon = test system: HCC-2998 colon
KM12 colon = test system: KM12 colon

Compound	growth (T-47D breast)	growth (BT-549 breast)	growth (MDA-MB-435 melanoma)	growth (SW-620 colon)	growth (MCF7 breast)	growth (HCT-116 colon)	growth (HCC-2998 colon)	growth (KM12 colon)
Clc1cccc(/C=N/Nc2nc(N/N=C/c3cccc(Cl)c3)nc(N3CCCCC3)n2)c1	76%	94.9%	90.4%	103%	83.1%	97.2%	108%	91.1%
O=C(CSc1nc2ccccc2c(=O)n1-c1ccccc1)N/N=C/c1ccc(Oc2ccc(Cl)cc2)cc1	82.5%	69.9%	84.6%	43.1%	64.5%	5.62% (active)	95.4%	83.7%
CN1CCN(c2ccc(Nc3nc(NCCNS(=O)(=O)c4ccc5ccccc5c4)c4sccc4n3)cc2)CC1	55.2%	86.7%	53.7%	35.2%	32.9%	14.7%	72.3%	86.7%
CC(C)(C)c1cc(NC(=O)Nc2ccc(-c3cn4c5c(sc4n3)CCc3cn(CCCN4CCCCC4)cc3-5)cc2)no1	-32.8% (active)	109%	-98.5% (active)	-68.2% (active)	-79% (active)	-96.2% (active)	-82.7% (active)	-78% (active)
Cn1cc(C2=C(c3coc4cc(Br)ccc34)C(=O)NC2=O)c2ccccc21	70%	82.6%	8.23% (active)	42.1%	51.2%	57.4%	104%	80.5%
C(=N\Nc1nc(N/N=C/c2ccc3c(c2)OCO3)nc(N2CCCCC2)n1)/c1ccc2c(c1)OCO2	87.2%	122%	98.5%	82.4%	54.8%	47.9%	83.8%	86.2%
C[C@H](Nc1ncnc2ccc(-c3cnc(Cl)c(NS(C)(=O)=O)c3)cc12)c1ccccc1	-53.2% (active)	-61.5% (active)	-40% (active)	1.48% (active)	2.5% (active)	-61.4% (active)	-77.3% (active)	-79% (active)
COc1cc(OC)cc(-c2cc(-c3c[nH]c4ccccc34)nc(-c3c[nH]c4ccccc34)c2C#N)c1	98.3%	104%	99.4%	103%	90.7%	101%	113%	98.7%
CCCc1[nH]c(-c2cc(N)ccc2Cl)c2c1C(=O)CCCC2	75.7%	111%	99.5%	105%	87.1%	95.2%	101%	93.7%
O=C(N/N=C/c1cc2ccccc2nc1Cl)c1cc(-c2nc3ccccc3[nH]2)nc2ccccc12	67.5%	85.9%	101%	101%	89.7%	98.8%	104%	97.2%
CSc1ccc(/C(=N/N=C(N)N)c2ccc(F)cc2)cc1	58.1%	16.2%	10.6%	22.2%	5.11% (active)	6.25% (active)	-14.1% (active)	9.6% (active)
COc1ccc(C2CC(c3cccc(OCCCCOc4cccc(C5=NOC(c6ccc(OC)cc6)C5)c4)c3)=NO2)cc1 (configuration not stated)	73.7%	113%	105%	32.9%	15%	-21.9% (active)	101%	76.2%
COc1ccc2c(c1)c(-c1nn3cc(-c4ccncc4)nc3s1)cn2C	42.4%	71.5%	96.3%	69.5%	19.3%	55.1%	87.2%	83.3%
Cc1ccccc1NC(=O)Nc1nc2ccc([N+](=O)[O-])cc2s1	-10.8% (active)	-2.98% (active)	5.39% (active)	11.6%	4.12% (active)	2.44% (active)	24.6%	4.18% (active)
C#Cc1nc(C(=O)NCCCCCCC(=O)NO)cs1	-38.5% (active)	50.3%	-34.9% (active)	0.565% (active)	6.97% (active)	-18.2% (active)	25.9%	-7.86% (active)
CN1CCN(Cc2ccc(/C=N/Nc3ccnc4cc(Cl)ccc34)cc2)CC1	103%	123%	93.6%	69.9%	54.7%	37%	67.8%	74.8%
O=C1Nc2cc(Cl)ccc2/C1=C\c1ccc(OCc2ccccc2)cc1	95.7%	101%	99.4%	99.4%	61.6%	97.7%	102%	95.1%
O=S(=O)(NCCCNc1nccc(-c2[nH]c(-c3ccccc3)nc2-c2ccc(F)c(O)c2)n1)c1ccc(C(F)(F)F)cc1	50.7%	55.9%	-40.6% (active)	59.8%	7.95% (active)	19.1%	97.8%	36.6%
NCCNC(=O)c1cccc(COc2ccccc2NC(=O)c2cc(Cl)c(Cl)[nH]2)c1	89.2%	105%	101%	111%	77.7%	86.1%	106%	101%
CN1CCN(Cc2ccc(NC(=O)c3cncc(C#Cc4cnc5ccc(OCC(F)F)nn45)c3)cc2C(F)(F)F)CC1	8.64% (active)	-16.6% (active)	-92.6% (active)	-49.1% (active)	-66.6% (active)	-84.3% (active)	-67% (active)	-53.9% (active)
COc1cccc2c1C=CC1(O2)Oc2cccc(OC)c2C=C1C (configuration not stated)	45.7%	25.1%	-10.1% (active)	30%	13.1%	14%	15.8%	20.5%
CCOC(=O)c1cccnc1Nc1ccc(NC(=O)Nc2ccc(Cl)c(C(F)(F)F)c2)cc1	-1.09% (active)	60.9%	53.1%	37.1%	17.8%	16.4%	50.4%	17.5%
Cc1[nH]c(C(=O)Nc2ccc(C(=O)NCC3CCNCC3)cc2OC(C)C)c(Cl)c1Cl	77.6%	92.6%	72.2%	33.6%	-76.3% (active)	33.2%	55.3%	56%
COc1ccc(OC)c(NC(=O)CCCCCCNC(=O)C(O)(O)C(F)(F)F)c1	22.4%	76.8%	30.1%	6.62% (active)	36.9%	7.1% (active)	51.5%	43.5%
CC1=C(SCC(=O)OCCCCCC(C)C)C(=O)c2ccccc2C1=O	74.3%	94.4%	102%	99.3%	72.1%	89.7%	110%	91.2%
Cc1ccccc1N1CCN(C2=C(Cl)C(=O)c3ncccc3C2=O)CC1	-52.5% (active)	99.1%	-62.9% (active)	-27.8% (active)	-29.3% (active)	-95.2% (active)	105%	87.2%
CCc1cc(O)ccc1Nc1cc(-c2ccc(-n3cccn3)cc2)[nH]n1	35.7%	85.7%	33%	63.1%	34.3%	39%	61.5%	16.6%
Nc1ncc(-c2ccc3ncnc(NCc4ccccc4)c3c2)cn1	15%	34.5%	65.1%	73.7%	19.3%	66.5%	59.8%	72.1%
O=C(CCCCCCN1CC(=O)N2[C@@H](c3cccs3)c3[nH]c4ccccc4c3C[C@H]2C1=O)NO	42.7%	104%	80.8%	82.7%	52.1%	60.5%	101%	81.8%
